GDH-TPI counter-1: inhibits GDH-TPI coupling enzymes, artifact for Mtb FBA screen | GDH-TPI coupled enzyme counterscreen, NADH absorbance | inhibition, % at 4.8 µM | 360,000 tested, 1.2% active | AID 588335; in the data active = inhibition above about 30%;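 also: 0% = DMSO wells and 100% = wells lacking the enzyme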
Mtb FBA inh: inhibits M. tuberculosis FBA enzyme; P9WQA3; 360,000 tested, 2.3% active; purified M. tuberculosis FBA, fluorescence read-out; AID 588726; inhibition, % at 1 µM; in the data active = inhibition above about 27%;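 also: 0% = vehicle and 100% = reference inhibitor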
Mtb bLac sens: beta-lactam sensitization of Mtb H37Rv; inhibition, % at 25 µM; M. tuberculosis H37Rv growth with meropenem, percent inhibition; 330,000 tested, 0.27% active;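 also: growth measured after seven days incubation then overnight dye step; 0% = bacteria only wells and 100% = bacteria with antibiotic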
RecA splice inh: Mtb RecA intein splicing inhibition | cell-free RecA intein splicing, fluorescence | 290,000 tested, 0.75% active | P9WHJ3 | inhibition, % (no concentration beside the values); in the data active = inhibition above about 30%; inconclusive = no clear call, values can overlap the other calls;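 also: 0% = vehicle wells and 100% = reference inhibitor control wells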
Target sequence (P9WHJ3 whole entry, looked up, canonical isoform): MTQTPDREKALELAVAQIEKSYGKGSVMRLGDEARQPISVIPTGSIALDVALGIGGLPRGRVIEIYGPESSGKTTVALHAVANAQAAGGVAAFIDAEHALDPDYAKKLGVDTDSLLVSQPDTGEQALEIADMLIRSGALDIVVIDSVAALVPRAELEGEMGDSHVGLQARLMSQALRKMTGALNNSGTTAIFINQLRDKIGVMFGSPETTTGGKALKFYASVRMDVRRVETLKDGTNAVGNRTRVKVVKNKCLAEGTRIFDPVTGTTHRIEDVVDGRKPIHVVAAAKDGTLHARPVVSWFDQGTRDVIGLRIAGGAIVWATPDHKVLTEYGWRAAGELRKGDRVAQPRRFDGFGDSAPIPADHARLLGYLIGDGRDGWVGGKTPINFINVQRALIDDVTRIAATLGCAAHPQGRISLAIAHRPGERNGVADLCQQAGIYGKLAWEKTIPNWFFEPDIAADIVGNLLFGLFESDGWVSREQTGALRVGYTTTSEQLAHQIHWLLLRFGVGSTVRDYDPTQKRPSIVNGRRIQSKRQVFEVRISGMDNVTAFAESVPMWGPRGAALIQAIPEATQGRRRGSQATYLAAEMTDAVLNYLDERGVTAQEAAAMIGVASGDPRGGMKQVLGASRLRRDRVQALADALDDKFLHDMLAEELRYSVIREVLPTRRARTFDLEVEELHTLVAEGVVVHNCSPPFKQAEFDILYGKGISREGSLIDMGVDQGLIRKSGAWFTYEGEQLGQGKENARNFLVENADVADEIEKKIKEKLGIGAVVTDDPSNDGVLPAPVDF
Mtb UGM inh: blocks M. tuberculosis UGM enzyme | purified UGM, fluorescence polarization probe displacement | P9WIQ1 | 320,000 tested, 0.06% active | inhibition, % at 10 µM; in the data active = inhibition above about 10%, passing the limit was not always enough; inconclusive = no clear call, values can overlap the other calls
Rv3671c protease: inhibitors of M. tuberculosis serine protease Rv3671c; inhibition, % at 5.96 µM; AID 2606; 320,000 tested, 0.048% active; in the data active = inhibition above about 38%;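 also: extracellular domain of Rv3671c used as enzyme; 0% = enzyme with DMSO and 100% = no enzyme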
Mtb FBA inh conf: Mtb FBA inhibition, confirmed; 5,600 tested, 78% active; purified M. tuberculosis FBA, fluorescence read-out; inhibition, % at 1 µM; shares compounds with Mtb FBA inh; in the data active = inhibition above about 27%;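 also: 0% = vehicle wells and 100% = reference inhibitor wells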
GDH-TPI counter-2: GDH-TPI inhibition counter-screen for FBA inhibitors; shares compounds with Mtb FBA inh; GDH-TPI coupled enzyme counterscreen, fluorescence; inhibition, % at 1 µM; 5,600 tested, 81% active; AID 652141; in the data active = inhibition above about 10%
GDH-TPI DR: GDH-TPI dose response counter-screen for Mtb FBA; 170 tested, 79% active; GDH-TPI coupled enzyme assay, fluorescence, artifact counterscreen; shares compounds with Mtb FBA inh; IC50, µM
The depositor's hits bear a star; i = inactive; u = inconclusive; x = no result shown; + = active, no number. An excerpt weighted towards active compounds, which were near 4% of everything screened. Unless noted, no rule for the calls is given here.

SMILES	GDH-TPI counter-1	Mtb FBA inh	Mtb bLac sens	RecA splice inh	Mtb UGM inh	Rv3671c protease	Mtb FBA inh conf	GDH-TPI counter-2	others
Cn1ncc(Br)c1NC(=O)c1cc(Cl)cc(Cl)c1	-7.9	-0.4	-6.2	0.4	0.8	-9.1	x	x
CC1=C(C)CC(C(=O)NCCCN2CCCC2=O)C(C(=O)O)C1 (stereo not given)	0.3	-0.7	-13.8	-2.4	3.0	7.0	x	x
Cc1ccc(CNC(=O)C2CC3Cn4c(nc5ccccc54)C3N2C)o1 (stereo not given)	5.4	-1.2	-6.3	-4.1	1.3	-1.9	x	x
Cc1noc(C)c1NC(=O)Nc1cccc2c1O[C@H](CN(C)S(=O)(=O)c1cn(C)cn1)[C@@H](C)CN([C@H](C)CO)C2=O	7.5	-0.9	-3.2	x	-0.4	-8.9	x	x
CCCSc1nc(C)c2cc(C)cc(C)c2n1	-5.9	5.5	0.5	0.3	4.8	-5.5	x	x
CC(=O)Nc1nc2ccc(-c3nc4ccccc4o3)cc2s1	23.4	104.8*	0.2	-1.5	-1.8	-24.5	92.4*	75.2*
COc1ccc(S(=O)(=O)NCC(=O)NCc2cc(=O)n(C)c(=O)n2C)cc1	-7.7	-1.3	-6.9	0.6	0.0	-2.8	x	x
C=CCN(c1ccccc1)S(=O)(=O)c1cccc(C(=O)O)c1	4.0	54.4*	-7.9	-1.4	1.6	-3.5	198.9*	189.0*
Cc1ccc(-n2nc(C)c3c2NC2=C(C(=O)CC(C)(C)C2)C3c2ccccc2OCC(=O)O)cc1 (stereo not given)	3.8	36.9*	0.7	2.3	1.2	1.9	194.2*	129.4*
Cc1ccc2[nH]c3c(=S)nc[nH]c3c2c1	25.8	-0.2	-9.2	-0.9	3.1	-8.2	x	x
COc1cccc(CNS(=O)(=O)c2cc(Br)ccc2Br)c1	0.0	-1.3	x	x	x	x	x	x
N=c1c(C(=O)NC2CCCCC2)cc2c(=O)n3ccccc3nc2n1Cc1ccc(F)cc1	3.5	39.6*	96.7	-173.0	2.5	-1.1	70.0*	50.6*
Cc1ccc2cc(C#N)c(NCc3ccccc3)nc2c1	2.4	32.3*	-2.2	-4.9	2.0	-4.6	52.9*	44.3*
CCOC(=O)c1c(C)nc(C)c(C(=O)OCC)c1-c1ccccc1	-10.1	-3.7	13.6	x	0.5	-2.0	x	x
Cn1c2ccccc2c2c(C(=O)NCCCN3CCCC3=O)cn(C3CCCCC3)c(=O)c21	12.0	35.5*	3.5	-3.3	-2.3	6.9	98.0*	85.0*
Cc1[nH]n(-c2ccccc2)c(=O)c1C=NCCc1ccccc1	5.8	-0.7	6.9	5.0	2.4	-2.9	x	x
CCCc1cc(=O)oc2cc(C)cc(OCC(=O)Nc3cccnc3)c12	11.3	82.1*	-0.7	-8.5	-1.0	-26.9	7.5	0.4
CN(C)c1ncc(S(=O)(=O)c2ccccc2)c(N)n1	8.2	1.3	-3.4	-1.2	-2.5	-5.9	x	x
CC(C)Oc1cc2oc(=O)c3c(c2cc1Cl)CCC3	8.9	4.7	-4.0	-1.1	-0.7	2.1	x	x
COc1ccc(-c2noc(CCC(=O)N3CCN(c4ccccc4)CC3)n2)cc1	5.7	-1.3	x	x	x	x	x	x
CNS(=O)(=O)c1ccc2c3c(cccc13)C(=O)N2	17.1	55.9*	-3.6	-154.4	-2.9	x	17.3	4.3	GDH-TPI DR=2.89*
NC(=S)N/N=C/c1ccc2cccc(OCc3ccccc3)c2n1	17.5	40.1*	88.6	7.4	-2.6	-46.2	47.0*	36.8*
COc1ccc2nc(NC(=O)CSC(C)C(=O)Nc3cc(C)on3)sc2c1 (stereo not given)	-10.8	1.1	-1.5	2.1	-3.2	1.2	x	x
Cn1cccc1/C=N/NC(=O)c1ccc[n+]([O-])c1	21.2	-0.8	-2.5	-0.8	0.2	-0.8	x	x
CCOc1ccccc1NC(=O)CCC(=O)Nc1ccc2nc(N3CCN(C)CC3)cc(C)c2c1	7.5	30.9*	-3.8	-1.6	-0.8	-6.8	130.4*	121.7*
SMILES	GDH-TPI counter-1	Mtb FBA inh	Mtb bLac sens	RecA splice inh	Mtb UGM inh	Rv3671c protease	Mtb FBA inh conf	GDH-TPI counter-2	others
N#Cc1cc2cc3c(cc2nc1NCCNC(=S)NCCCN1CCOCC1)OCO3	-2.8	69.5*	-5.0	-107.2	1.9	-0.4	133.1*	110.9*
Cc1ccc2c(c1)[C@H]1[C@H](CO2)[C@H](c2ccccc2)[C@]2(C)C(=O)NCC(=O)N12	-6.8	0.1	-1.9	x	-0.3	-1.1	x	x
CC1(C)Cc2c(C#N)c(NCC3CCCO3)nc(-c3ccco3)c2CO1 (stereo not given)	15.2	29.6*	0.7	-6.4	-0.4	-1.1	+	+
Cc1ccc(-n2c(=O)c(C#N)cc3c(=O)n4cccc(C)c4nc32)cc1	-0.6	62.5*	-6.8	-101.6	-1.4	-4.9	137.6*	84.0*
Clc1ccccc1Nc1nnc(-c2ccncc2)s1	17.3	1.7	-0.7	-0.9	3.2	-6.9	x	x
COc1ccc(-c2nc(C(=O)NCCCN3CCOCC3)cc3c2[nH]c2ccccc23)cc1OC	14.7	50.0*	0.1	0.3	-0.6	-5.1	61.3*	46.3*
CCOC(=O)COc1nc(-c2ccco2)cc(-c2ccco2)c1C#N	14.6	79.8*	18.0	-1.0	2.3	1.6	15.7	14.2*
Cc1ccc(-c2cn3c(=O)cc(C)[nH]c3n2)cc1	13.3	52.6*	-1.5	-4.6	1.1	-2.5	55.3*	75.4*
CCCCN(C(=O)c1cc(S(=O)(=O)N2CCOCC2)ccc1Cl)c1c(N)n(CC(C)C)c(=O)[nH]c1=O	-7.2	0.3	-3.7	-1.2	-0.4	1.3	x	x
CCCCNC(=O)COC(=O)c1cc2c(C)nn(-c3ccccc3)c2s1	13.6	29.0*	-10.8	1.7	0.5	-4.9	+	177.8*
O=C(COC(=O)c1cccc(Br)c1)NC1CCCCCCC1	-2.2	0.1	x	x	x	x	x	x
COc1ccc(-c2c(NC(=O)C(C)C)n(C)c3ccccc3c2=O)cc1	16.3	36.7*	u	0.0	-0.3	10.2	+	+
CCOC(=O)c1c(C)nc2ncccn12	16.7	74.6*	-0.9	-0.5	0.6	1.2	37.4*	38.5*
N#Cc1cccnc1N1CCC(C(N)=O)CC1	8.8	30.5*	2.8	1.4	-0.4	4.2	49.6*	37.9*
O=C(NCC1CCCO1)c1onc(CSc2ccc(F)c(F)c2)c1C(=O)O (stereo not given)	-6.0	45.2*	-5.2	0.1	2.9	-0.6	92.4*	61.1*
Cc1cccn2c(=O)c3cc(C#N)c(=N)n(Cc4cccnc4)c3nc12	10.4	4.0	x	x	x	x	x	x
Cc1ccc(S(=O)(=O)N(C)CC(=O)O/N=C(\N)c2cccc(Br)c2)cc1	3.9	0.6	31.8	6.4	4.1	-5.8	x	x
Cc1c(O)cnc2nn(-c3ccccc3)c(=N)n12	x	90.9*	x	x	x	x	81.2*	52.0*
Cc1cccc(-c2nc(C#N)c(NC3CCCCC3)o2)c1	13.6	95.9*	0.0	-2.9	-1.2	-1.0	34.6*	27.0*

Assay outcomes (PubChem)
